Test results reported in the supplement of paper PMC11417369.
± gives the standard deviation of the averaged measurements. In all, about 25,000 sequences were measured (“ln(normalized median fluorescence intensity)”: median about 8.6, highest 2% from about 10 on). Only a selection was taken, and the highest values are over-represented in it overall.

The sequences below were run on PfAP2-EXP AP2 domain (GST-tagged) (assay: gcPBM binding intensity (ln(normalized median fluorescence intensity)); higher = stronger DNA binding).
Outline: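 GST-fused DNA-binding domains of P. falciparum, expressed in E. coli, were applied at about 25 μg on average for 1 h to an Agilent 4 × 180k array of primer-extended double-stranded 36-bp intergenic genomic probes and negative controls. Binding intensity is the highest Masliner-normalised natural-log median intensity across replicate spots of either probe orientation, measured with Alexa488 anti-GST antibody and a 488 nm scan.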

Sequence | gcPBM binding intensity (ln)
TCCCTAGTATACCTTAGTACATATATTATTTTGCAC [XGTACX_site2174] | 8.98 ± 0.11
TTAAAAAGAAAGTTCACACACATATATATGACGGAA [CACACA_site2602] | 8.93 ± 0.45
ACGTATCAAAAAATTTGTACATATATATATATATAT [XGTACX_site1024] | 10.1 ± 0.35
TTTCATTAATCTAATAGTACAGAAAATTGAGAAAAA [XGTACX_site8395] | 8.72 ± 0.34
AAAATTATATATTATAGTACATAAAATTTTGATATA [XGTACX_site994] | 8.39 ± 0.35
AAGGATCACCCACAAACACACATATATATATATATA [CACACA_site559] | 10.4 ± 0.16
AATCAATAAATAAAAACATGCATATATATATATATA [TGCATGCA_site438] | 10.3 ± 0.47
TATTATAATAAAATATGTACACACATACACACATAT [XGTACX_site2360] | 8.8 ± 0.33
AAACAGAAGACATATACACACATACAAAAAAGTGCA [CACACA_site4699] | 8.81 ± 0.33
CAATTAAAAAATAATACATGCATATAAATAGATATT [TGCATGCA_site427] | 8.71 ± 0.38
TAGCGTACATTTCATTGTAATCATAAAAAATAAAGA [CACACA_negctrl_site447] | 8.56 ± 0.49
TATTTTATAAATTAATGTACATAAATTATATCTACT [XGTACX_site3625] | 8.35 ± 0.16
TTTTTTTATTAATGTAGTACAATATAATGTTATATT [XGTACX_site2295] | 8.54 ± 0.29
TTAAAAAAATATAATACACACCAAAAATATGCACAT [CACACA_site5209] | 8.85 ± 0.35
TATATATATATATATTGTACTGAACGTTTTTTTTTG [XGTACX_site8060] | 10.2 ± 0.39
AAAAAAAAAAAAAAAGCACACATATAAATATGAATA [CACACA_site8391] | 8.41 ± 0.24
ATATATATGTATATATGTACATATATGTATATATAT [XGTACX_site4772] | 8.66 ± 0.17
TTCTATATATTTGGAAGTACATTATATTTATTTTTT [XGTACX_site3172] | 8.44 ± 0.33
CTAAAATACGGACACACACACACATATATATATATA [CACACA_site6138] | 10.3 ± 0.15
ATTCTATATTTAAATGCATGCACTTTCTATTTTTTT [TGCATGCA_site435] | 10.6 ± 0.52
TATATATATATATATACACACTATATAATTCAAACA [CACACA_site4712] | 10.1 ± 0.33
ATTATATATAAACACACACACATGCATGCACATATA [CACACA_site4237] | 10 ± 0.26
TACACAAGCAGACACACACACATATATATATATATA [CACACA_site1270] | 10.1 ± 0.53

Sequence | gcPBM binding intensity (ln)
TATATATATATATATACACACATATATATATTTATA [CACACA_site627] | 10.3 ± 0.18
TATATATATATATATACATGCATACAATTTTATGAG [TGCATGCA_site466] | 10.2 ± 0.29
TTAATATTAATTATATGTACATATAATATATATATA [XGTACX_site1757] | 9.18 ± 0.13
AGTAGCATATTCTATTGTACATATATATATATATAT [XGTACX_site2980] | 10.2 ± 0.56
AAACTTTTTTTAAAAACACACATATATATTTATATA [CACACA_site4092] | 8.36 ± 0.41
TATATATATATATATATACACACTATATAATTCAAA [CACACA_site1023] | 10.2 ± 0.44
TATAACAAAATATTCACACATATAAGTAAATAAAGG [CACACA_site5777] | 8.73 ± 0.28
TGTATGTTTATTTATCGTACATATATATATATATAT [XGTACX_site7315] | 10.2 ± 0.18
TGACCTGTTCAGGTAACACACATATAAACACATACA [CACACA_site4186] | 8.8 ± 0.43
TACCATTATTTTAAGTGTACATACTAATTTATATAT [XGTACX_site6548] | 8.61 ± 0.28
ACATGTACAGAAATTTATATATATATATATATATAT [CACACA_negctrl_site1584] | 10.3 ± 0.33
AAGAATATTATAAACACACACTTTATAAAGAATTAT [CACACA_site4241] | 8.51 ± 0.52
TATAAAAAAAACGAAAAAAAAAAAAAAAATACAGGA [TGCATGCA_negctrl_site585] | 8.54 ± 0.61
TTCACTTTTTTTTTTTTTTTTTTTTTTTTTTTTATT [GTGCAC_negctrl_site350] | 8.07 ± 0.56
TATATATAAAACATATGTACATATATATATATATAT [XGTACX_site419] | 10.2 ± 0.24
TAGATACATACACGCACACACATATATAAATAAATA [CACACA_site6157] | 8.69 ± 0.49
ATAAATTTTTTTTTTTTTTTTTTTTTTTTTTTTTTT [CACACA_negctrl_site508] | 9.19 ± 0.057
TTTTGCTTTTTTTTTCTTTTTTGTTTTATATATATT [CACACA_negctrl_site103] | 8.51 ± 0.53
ATACGATTGAAACATTGTACATGAATATAAAAAAAT [XGTACX_site5704] | 8.88 ± 0.47
AATTAGATACTAACAAGTACATATATATATATATAT [XGTACX_site2252] | 10.2 ± 0.26
ATAAATATCATATATATACACACGTAATACATAATA [CACACA_site4001] | 8.4 ± 0.44
TAAAGAGTTACCATTTGTACTTACGCACACATAAAA [XGTACX_site3145] | 8.45 ± 0.37
TATATATATAAATACACACACATATATATATATATA [CACACA_site4867] | 10.2 ± 0.25

Sequence | gcPBM binding intensity (ln)
TAAAAATATTTTCATTGTACATATATATAAATATAT [XGTACX_site1123] | 8.4 ± 0.33
GTGTGTTGTATATACTGTACATACTTTATATATAGT [XGTACX_site1876] | 8.63
TAGCTCGTTCGGAGCACACACATATATATATATATA [CACACA_site1948] | 10.3 ± 0.28
AAAAAAATAAATAAATGTACACATATATATATATAT [XGTACX_site4350] | 10.2 ± 0.47
CATCCAAAAATATTATGTACTAAATTTGGATGTATT [XGTACX_site3954] | 8.48 ± 0.47
AATCGATAACAATGTAGTACCAGAAAAATAAATATT [XGTACX_site8501] | 8.99 ± 0.3
TTCTAACTTTTAAACACACAAATATAAATAAGTATA [CACACA_site7473] | 8.29 ± 0.62
TATATAATTGTCTTCACACACACATATATATATATA [CACACA_site2744] | 10 ± 0.3
CCACTATATAAAATCACACATTTATATTATACATAT [CACACA_site4570] | 8.43 ± 0.4
TTTTAAACAGGACACACACACATATAGATTTATATA [CACACA_site6560] | 8.69 ± 0.4
ATATATATATAATTATATAAAATATATCATATGTTA [XGTACX_negctrl_site47] | 9.37 ± 0.14
TTTTTTTTTTTTGAAGTGCATTACTTTTTTTGTATT [GTGCAC_site9811] | 8.5 ± 0.23
TATAAATGATTAATTTGTACATATTTTACTTAATTG [XGTACX_site5271] | 8.18 ± 0.37
TTTTTATTTTTAAAGGCACACACATTTTTATTTTTA [CACACA_site8624] | 8.41 ± 0.31
TATAAAAAAAAATGTGGTACATATTTCCATTTTCCA [XGTACX_site4571] | 8.11 ± 0.23
TTTTAAAAAGATCATTAAAAAAAAAAAAAGAACAAA [CACACA_negctrl_site528] | 8.53 ± 0.41
AACTTACTTGGACATACACACATATATATATATATA [CACACA_site2978] | 10.2 ± 0.44
ATATATAATTAATTTTGTACACATAAAAAAAAAAAT [XGTACX_site6647] | 8.59 ± 0.42
AATTAAATTATAAGCACACACATATATATATATATA [CACACA_site3351] | 10.2 ± 0.32
ATAAATATAGGACACACACACATATTATATATATAT [CACACA_site5658] | 9.65 ± 0.12
ATATTAGATTAATTTACACACAGAAAATGAGATTTT [CACACA_site541] | 8.21 ± 0.36
GGGGACGCGGGTGGGGGTACTCACACTATGCAAAAT [XGTACX_site7745] | 10.3 ± 0.4
GAATAAAGGAGAGGCACACATATATATATATATATA [CACACA_site2452] | 10.2 ± 0.25

Sequence | gcPBM binding intensity (ln)
AGTTTAATTTTGTATACACACATTTGAATTATTAAT [CACACA_site7625] | 8.77 ± 0.5
TAAAATGTACAGGACGCACACACATATATATATATA [CACACA_site3673] | 10.1 ± 0.22
AATTTTTTATTAAACACACAAACATATATATATATA [CACACA_site1937] | 9.94 ± 0.35
AAAAATTTTATATTCACACACATATTTATATTTATA [CACACA_site6439] | 8.25 ± 0.27
AAAATAAATATAAAATGTACTTATATATATATATAT [XGTACX_site7803] | 9.97 ± 0.47
AACTGATTATTTTTTTGTACATATATAATAATATAT [XGTACX_site5953] | 8.61 ± 0.33
CATATACACGAACACACACACATATATATATATATA [CACACA_site4437] | 10.3 ± 0.39
TTATTATTATTACTAGTGCATTAATTATATATGTAA | 8.72 ± 0.13
ATTTAGAAAAATAAAACACACATATATATGTAAATA [CACACA_site4113] | 8.66 ± 0.48
AAATAATTTACTTAATGTACATATATATATATATAT [XGTACX_site8594] | 10.59 ± 0.092
AACGAAATCATCAAGTGTACTAGTTTATTATTAATA [XGTACX_site6161] | 8.38 ± 0.42
TACCTAAATAAATGGACACACACATATATATATATA [CACACA_site8407] | 10.1 ± 0.3
AAATTTATAAAGAACACACACATATATATATATATA [CACACA_site48] | 10.2 ± 0.27
AAATAAAAACATAACAGTACAGTTAACATTTTTATA [XGTACX_site3479] | 8.29 ± 0.35
TATAAAATAAAAGTAAATATATATATATATATATAT [TGCATGCA_negctrl_site208] | 10.1 ± 0.3
TACAAAAAAAGATGATGTACAATGAAAAATAAGAAA [XGTACX_site5840] | 9.18 ± 0.37
TGGTATTAAGGAGAGGGTACAAAAAAAAAAAAAAAA [XGTACX_site1668] | 8.28 ± 0.49
GAAAGAATAAAATAAACATGCAAATAAAACATAAAA [TGCATGCA_site471] | 9.27 ± 0.25
AATTGCTCGATATATGCACACAGTTTTGTTATTTTT [CACACA_site8465] | 8.94 ± 0.36
AAATTTATAAATTAAAGTACATATTTCTTGAATATT [XGTACX_site859] | 8.34 ± 0.48
TATATATATATATATACATGCATACATATACATACA [TGCATGCA_site897] | 10.2 ± 0.5
